Assay [1] in a line: compounds altering viability of human ES cells (AID 493140).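 Also: cells exposed to compounds for four days before counting.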 The following applies: human embryonic stem cell survival screen; stronger effect = higher value.
Assay [2] in a line: viability loss with induced miR-34 in A549 – imaging, A549 dox-inducible miR-34, nuclei and caspase counts, primary screen (AID 1347080;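 active = compounds whose cell count with miR-34 switched on is under 0.7 times the count with it off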). The following applies: A549 miR-34 inducible, Hoechst nuclei count, 48 h.
Assay [3] can be described thus: chitosan synthesis blockers in C. neoformans – flow cytometry, Cibacron Brilliant Red staining (AID 1347148).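 Also: compound exposure lasted three days at 37 degrees C.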 The following applies: Cryptococcus neoformans chitosan, stronger effect = lower value; at 10 µM unless noted. On the technique in general: Flow cytometry measures light scatter and fluorescence of single cells or particles in a stream.
Assay [4] in a line: blockers of cellular phospholipid synthesis – cell-based, LOPAC library, screen 4, primary screen (AID 1347384). The following applies: animal cells, phospholipid biosynthesis inhibition screen; at 10 µM.
Assay [5] in a line: galactose survival enhancers in mitochondrial complex I cybrids – cell-based, galactose medium, ATP luminescence, primary screen (AID 1645843;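 active = z-score of at least 1.8 in each of two replicates, scored against plate mean and spread of sample wells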;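 also: positive z means more ATP and so rescue of galactose-driven cybrid death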). The following applies: complex I mutant cybrid cells, 72 h, stronger effect = higher value.
Assay [6] is described as follows: compounds altering circadian rhythm period length – cell-based, LOPAC library, luminescence reporter (AID 2774).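 Also: values are relative to mean of DMSO wells on each plate.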 The following applies: circadian reporter cells, at 7 µM, actives lie on both sides.
The subject of assay [7] is Hepatitis C virus NS3 helicase. Nature of the assay: blockers of NS3h binding to ssDNA – biochemical, fluorescence polarization, LOPAC1280 library, primary screen (AID 687035; in the data active = inhibition above about 37%). The following applies: Purified HCV NS3 helicase, Cy5-dT15 ssDNA binding fluorescence polarization; stronger effect = higher value; concentration not given here.
Assay [8] in a line: compounds altering Cy5-DNA-NS3h complex signal – biochemical, LOPAC1280, artefact control for HCV NS3 helicase inhibitor project (AID 687037). The following applies: Cy5-DNA-NS3h complex fluorescence interference counterscreen. For orientation: A counterscreen serves to expose hits that act by an unwanted route or on another target.
Setting [9] is: measured here: relative caspase fold change +Dox/-Dox.
The mark [10] stands for this setting: measured here: total cells with miR-34 induction, stronger effect = lower value.
Where [11] appears, read: measured here: total cells without miR-34 induction.

Values joined by “and” are separate entries in the source; they are usually repeats but may differ in a detail not shown here. Identical values can stand only once. Active and inactive are the calls of the source. Unless noted, no rule for the calls is given here.

`CCCCC[C@@H](/C=C/C=C\CCCCCCCC(=O)O)OO`: in assay [1], the survival is 94.8 (inactive). Moreover, the fold change is 0.981 (inactive) in assay [2] (stronger effect = lower value) and 1.1 in assay [2] (setting [9]). Moreover, the cell count came to 5710 in assay [2] (setting [10]) and 5820 in assay [2] (setting [11]). The fold fluorescence in assay [3] was 6.27 [at 1 µM] (inactive).
As to `CN1CCC[C@@H]1Cc1c[nH]c2ccc(Nc3ncccc3[N+](=O)[O-])cc12`, the values for the fold change in assay [2] (stronger effect = lower value) and in assay [2] (setting [9]) were 1.01 (inactive) and 1.84, respectively. Besides, the cell count is 7590 in assay [2] (setting [10]) and 7510 in assay [2] (setting [11]). Further, the call in assay [4] was inactive. Moreover, the z-score in assay [5] was -0.89 (inactive).
In general, inhibition refers to the relative decrease from the control value, in per cent. As for `Oc1ccc2c3c1O[C@H]1c4[nH]c5ccccc5c4C[C@@]4(O)C(C2)N(CC2CC2)CCC314` (stereo not given in full), the period change in assay [6] is 0.005 h (inactive). The inhibition in assay [7] was -4% (inactive). For the same compound, the fluorescence ratio (interference) in assay [8] is 1 (inactive). The fold change was 1.01 (inactive) in assay [2] (stronger effect = lower value) and 1.69 in assay [2] (setting [9]). The cell count in assay [2] (setting [10]) turned out to be 8190; in assay [2] (setting [11]), 8080. Moreover, the compound was called inactive in assay [4]. Besides, the z-score in assay [5] was -0.835 (inactive).
For the compound `COc1cc(C(O)CN)ccc1O` (stereo not given), the period change in assay [6] was -0.145 h (inactive). For the same compound, in assay [7], the inhibition is -3% (inactive). Also, the fluorescence ratio (interference) in assay [8] was 1 (inactive). Besides, the fold change was 1.05 (inactive) in assay [2] (stronger effect = lower value) and 2.66 in assay [2] (setting [9]). Further, the cell count in assay [2] (setting [10]) was 11000; in assay [2] (setting [11]) it was 10500. Also, the compound was called inactive in assay [4]. In addition, the z-score in assay [5] was 0.4 (inactive).
As to `CCCCC/C=C\C/C=C\C/C=C\C/C=C\CCCCCC(=O)NCCO`, the survival in assay [1] is 86.3 (inactive). In addition, the fold change in assay [2] (stronger effect = lower value) is 1.02 (inactive) and 1.04 (inactive); in assay [2] (setting [9]) it was 1.64 and 1.22. Also, the cell count in assay [2] (setting [10]) was 5810 and 5940; in assay [2] (setting [11]), 5700 and 5690. The fold fluorescence in assay [3] is 5.48 (inactive).
Take `N=C(N)c1ccc(CS(=O)(=O)F)cc1`: the inhibition in assay [7] is -2% (inactive). For the same compound, the fluorescence ratio (interference) in assay [8] is 1 (inactive). Moreover, the values for the fold change in assay [2] (stronger effect = lower value) and in assay [2] (setting [9]) were 1.04 (inactive) and 1.07, respectively. The cell count was 11100 in assay [2] (setting [10]) and 10700 in assay [2] (setting [11]). Besides, the compound was classed as inactive in assay [4]. The z-score in assay [5] was 0.445 (inactive).
Regarding `N#CC(C#N)=Cc1ccc(O)cc1`, the survival in assay [1] is 59.8 (inactive). Also, the fold change in assay [2] (stronger effect = lower value) is 1.08 (inactive); in assay [2] (setting [9]), 1.22. In addition, the cell count in assay [2] (setting [10]) amounted to 5450; in assay [2] (setting [11]), 5070. In addition, in assay [3], the fold fluorescence is 5.71 [at 293.8 µM] (inactive).
On to `CCNC(=O)[C@H]1O[C@@H](n2cnc3c(N)ncnc32)C(O)[C@H]1O` (stereo not given in full), for which the period change in assay [6] is -0.025 h (inactive). Also, the inhibition in assay [7] was 0% (inactive). The fluorescence ratio (interference) in assay [8] was 1 (inactive). Moreover, the fold change in assay [2] (stronger effect = lower value) was 1.03 (inactive); in assay [2] (setting [9]), 1.36. Further, the cell count in assay [2] (setting [10]) stood at 9250; in assay [2] (setting [11]), 8960. Besides, the call in assay [4] was inactive. For the same compound, the z-score in assay [5] was 0.625 (inactive).
On to `CCCC[C@H]1C(=O)O[C@H](C)[C@H](NC(=O)c2cccc(NC=O)c2OC)C(=O)O[C@@H](C)[C@@H]1OC(=O)CC(C)C`, for which the fold change in assay [2] (stronger effect = lower value) is 1.28 (inactive); in assay [2] (setting [9]), 0.897. In addition, the cell count is 869 in assay [2] (setting [10]) and 680 in assay [2] (setting [11]). Also, in assay [3], the fold fluorescence is 6.91 [at 93.5 µM] (inactive).
The like results for `Clc1ccc(C2CC3CCC2N3)cn1` (stereo not given) were, in that order, 0.945 (inactive), 1.19, 6010, 6360 and 4.32 [at 239.6 µM] (inactive).
As for `CCCCCCCCCCCCCC(=O)O[C@@H]1[C@@H](C)[C@@]2(O)[C@@H](C=C(CO)C[C@@]3(O)C(=O)C(C)=C[C@@H]23)C2C(C)(C)[C@@]21OC(C)=O` (stereo not given in full), the period change in assay [6] is -1.74 h (active). The inhibition in assay [7] was -2% (inactive). Moreover, the fluorescence ratio (interference) in assay [8] is 1 (inactive). Moreover, the fold change is 0.676 (active) in assay [2] (stronger effect = lower value, cell number ratio, induced over uninduced) and 1.62 in assay [2] (setting [9]). For the same compound, the cell count in assay [2] (setting [10]) worked out at 418; in assay [2] (setting [11]) it was 618. Moreover, in assay [4], the call was inactive. In assay [5], the z-score is -1.38 (inactive).
With `C[C@@H]1O[C@@H](O[C@H]2C[C@@H](O)[C@]3(CO)[C@@H]4C(CC[C@]3(O)C2)[C@@]2(O)CC[C@H](C3COC(=O)C3)[C@@]2(C)C[C@H]4O)[C@H](O)[C@H](O)[C@H]1O` (stereo not given in full), the period change in assay [6] is -0.47 h (inactive). Also, the inhibition in assay [7] was -1% (inactive). Further, the fluorescence ratio (interference) in assay [8] was 1 (inactive). Also, the fold change was 0.861 (inactive) in assay [2] (stronger effect = lower value) and 1.72 in assay [2] (setting [9]). In addition, the cell count was determined as 370 in assay [2] (setting [10]) and 430 in assay [2] (setting [11]). In addition, in assay [4], the compound was called inactive. Moreover, in assay [5], the z-score is -0.995 (inactive).
For `COc1ccc2c(c1)C13CCCCC1C(C2)N(C)CC3` (stereo not given), the period change in assay [6] is 0 h (inactive). For the same compound, the inhibition in assay [7] was -1% (inactive). For the same compound, the fluorescence ratio (interference) in assay [8] was 1.1 (inactive). Moreover, the results for the fold change in assay [2] (stronger effect = lower value) and in assay [2] (setting [9]) were 1.04 (inactive) and 1.15, respectively. Besides, the cell count in assay [2] (setting [10]) amounted to 10100; in assay [2] (setting [11]), 9710. Besides, the result in assay [4] was inactive. In assay [5], the z-score was -0.635 (inactive).
On to `C=CCN1CCC23c4c5ccc(O)c4O[C@H]2C(=O)CC[C@@]3(O)C1C5` (stereo not given in full), for which the period change in assay [6] was -0.035 h (inactive). In addition, in assay [7], the inhibition is -4% (inactive). The fluorescence ratio (interference) in assay [8] was 1 (inactive). For the same compound, the figures for the fold change in assay [2] (stronger effect = lower value) and in assay [2] (setting [9]) were 1.07 (inactive) and 1.06, respectively. Further, the cell count in assay [2] (setting [10]) came out at 11300; in assay [2] (setting [11]) it was 10600. In assay [4], the outcome was inactive. For the same compound, in assay [5], the z-score was 0.37 (inactive).
`CCCCC/C=C\C/C=C\CCCCCCCC(=O)NCCO`: the survival in assay [1] was 162 (inactive). The fold change in assay [2] (stronger effect = lower value) was 1.09 (inactive) and 1.06 (inactive); in assay [2] (setting [9]) it was 1.07 and 1.16. Moreover, the cell count in assay [2] (setting [10]) is 5710 and 5830; in assay [2] (setting [11]), 5220 and 5490. Further, the fold fluorescence in assay [3] was 4.78 (inactive).
Consider `CCCCC[C@@H](/C=C/C=C\C/C=C\C/C=C\CCCC(=O)O)OO`, for which the survival in assay [1] is 120 (inactive). Further, the fold change in assay [2] (stronger effect = lower value) was 0.973 (inactive); in assay [2] (setting [9]), 0.92. Besides, the cell count in assay [2] (setting [10]) turned out to be 5790; in assay [2] (setting [11]) it was 5950. Also, the fold fluorescence in assay [3] was 5.13 [at 1 µM] (inactive).
For the compound `CC(N)c1cccc(Cl)c1Cl` (stereo not given), the period change in assay [6] was 0.03 h (inactive). For the same compound, in assay [7], the inhibition was -2% (inactive). Besides, the fluorescence ratio (interference) in assay [8] was 1 (inactive). Moreover, the figures for the fold change in assay [2] (stronger effect = lower value) and in assay [2] (setting [9]) were 1.05 (inactive) and 0.961, respectively. Besides, the cell count was found to be 10200 in assay [2] (setting [10]) and 9670 in assay [2] (setting [11]). The result in assay [4] was inactive. Moreover, the z-score in assay [5] was 0.12 (inactive).
On to `NC(CCP(=O)(O)O)C(=O)O` (stereo not given), for which the period change in assay [6] is 0.135 h (inactive). For the same compound, in assay [7], the inhibition is -3% (inactive). The fluorescence ratio (interference) in assay [8] is 1 (inactive). The fold change was 1.04 (inactive) in assay [2] (stronger effect = lower value) and 2.08 in assay [2] (setting [9]). In addition, the cell count in assay [2] (setting [10]) turned out to be 10400; in assay [2] (setting [11]), 9940. In assay [4], the call was inactive. In addition, the z-score in assay [5] was 0.32 (inactive).

The record behind these values is PubChem BioAssay.
